p53null 32C tox: p53 null cell cytotoxicity, permissive temperature | H1299-neo p53 null cells, ATP luminescence, 24 h, 32C | Potency, µM (doses to about 46.1 µM), inactives show at the highest dose activity change, negative = cytotoxicity, most hits filed as cytotoxic | actives 0.62% (n = 55,000) | AID 903;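 also: 0% = DMSO only and -100% = full killing by 100 µM tamoxifen; nearly all actives have a fitted effect of over 55% in size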
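Cytotoxicity: H1299-neo (no p53), 32C, 24 h treatment. Concentrations up to 46 uM. Readout cellular ATP, luminescence. Normalization to DMSO basal and tamoxifen 100 uM maximal kill.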
mTORC1 inh: reduces mTORC1 signaling in Tsc2 and p53 null MEF cells | actives 0.78% (n = 44,000) | AID 493208 | Potency, µM (highest dose often 38.3 µM), for inactives: top-dose activity change, negative = inhibition, most hits filed as inhibitors | Tsc2-/- p53-/- MEF, phospho-rpS6 immunofluorescence/PI, 24 h;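 also: plate controls were DMSO for no effect and rapamycin for full effect; nearly all actives have a fitted effect of over 50% in size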
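Readout is phospho-S6 Alexa 488 signal normalized to PI per well, reported as % active cells with thresholds set from rapamycin (7.5 nM) and DMSO controls. Cells: Tsc2-/-, p53-/- MEFs, 24 hrs compound at 37 C; PI cell number serves as viability.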
SKOV3 invasion: ovarian cancer metastasis inhibition, 3D TME model; SKOV3ip1-GFP adhesion/invasion on 3D omental model, fluorescence; Potency, µM (doses to about 45.8 µM), for inactives: at the highest dose activity change, negative = inhibition, usual class: inhibitors; actives 0.1% (n = 46,000);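 also: plate controls were DMSO wells for no effect and tomatine positive control wells for full effect; nearly all actives have a fitted effect of over 65% in size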
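A 3D layer of primary human omental fibroblasts, mesothelial cells, fibronectin and collagen I, grown 48 hr, received SKOV3ip1-GFP cells in serum-free medium plus compounds at 0.36-46 umol/L. After 2 hr RT and 16 hr 37 C, fixed adherent GFP cells were counted; normalized to DMSO and tomatine.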
PMP22 txn: modulators of PMP22 gene transcription in S16 Schwann cells. AID 1508649. actives 2% (n = 43,000). S16 Pmp22-F2sN Schwann cells, FLuc/NLuc coincidence luminescence, 24 h. Potency, µM (highest dose often 57.5 µM), without a hit: at the top dose activity change, negative = inhibition, usual class: inhibitors; active = clear falling dose curves in both reporters; inconclusive = both reporters move, but less clearly or upward; inactive = either reporter flat; the % is the NLuc reporter signal
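S16 Schwann cells carrying FLuc/NLuc coincidence reporter in the Pmp22 3' UTR treated with compound 24 h at 37C; FLuc then NLuc luminescence read sequentially by dual-luciferase reagents.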
p53null 39C tox: kills p53 null cells at the nonpermissive temperature; AID 904; actives 0.97% (n = 55,000); H1299 p53-null (neo) cells, 39C, ATPlite viability, 24 h; Potency, µM (top dose mostly 46.1 µM), inactives show top-dose activity, negative = cell killing, usual class: cytotoxic;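 also: 0% = DMSO only and -100% = full killing by 100 µM tamoxifen; nearly all actives have a fitted effect of over 50% in size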
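Concentration-response (up to 46 uM) was run for 24 h at the nonpermissive 39C on H1299-p53A138V or H1299-neo cells. ATP content was measured with ATPlite luminescence. AC50 values were Hill-modeled after normalizing between DMSO and 100 uM tamoxifen killing.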
S16 F2sN tox: toxic to S16 Pmp22-F2sN Schwann cells. S16 Pmp22-F2sN Schwann cells (luciferase reporters placed in the Pmp22 gene) viability, CellTiter-Glo, 24 h. actives 0.48% (n = 43,000). Potency, µM (top dose mostly 57.5 µM), inactives show at the top dose activity change, negative = cytotoxicity, actives largely listed as cytotoxic; also: nearly all actives have a fitted effect of over 65% in size
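Seed 500-1,000 S16 Pmp22-F2sN cells per well in phenol-red-free DMEM with 10% heat-inactivated FBS; pin-add 23 nL compound; incubate 24 h at 37C; add CellTiter-Glo, wait 15 min protected from light; read luminescence.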
* hit, by the source's call; i = inactive; u = inconclusive; x = not tested or not shown. Only some compounds are listed: those with a hit (about 3.1% of all), similar ones and a draw of the others. Unless noted, calls follow the shape of the dose curve; as a rule, active = well fitted curve in the direction sought with a large enough effect; inconclusive = small, poorly fitted or top-dose-only effect, or another doubt; inactive = no such curve, though single readings can be large; an effect the other way counts as inactive or inconclusive. Unless noted, % is scaled to controls: 0 for no effect and ±100 for the full control effect; potency is read from the fitted curve at half-maximal effect.

SMILES | p53null 32C tox | mTORC1 inh | SKOV3 invasion | PMP22 txn | p53null 39C tox | S16 F2sN tox
Cc1cccc(OC(=O)c2cc(-c3ccc4c(c3)OCCO4)on2)c1 | u | -2.0% | i | -12.7% | 25.1µM* | -5.6%
Cc1ccc2nc(/C(C#N)=C/c3ccc(-c4ccc(F)cc4F)o3)[nH]c2c1 | -16.1% | -7.5% | -11.2% | -37.7% | 7.94µM* | -2.1%
CCN(c1ccccc1)S(=O)(=O)c1ccc(NC(=O)c2cc(=O)c3ccc(C)c(C)c3o2)cc1 | 16.0% | -0.1% | 0.9% | -18.2% | 1.7% | -5.6%
CS(=O)(=O)Nc1ccc(-c2nc3ccccc3s2)cc1 | 3.98µM* | -5.2% | 2.4% | -6.6% | 1.58µM* | 1.6%
O=C(O)CCCCCC(=O)NN=C1CCCC1 | x | x | -8.2% | x | x | x
N#Cc1ccc(OC(=O)c2cc(-c3ccc4c(c3)OCCO4)on2)cc1 | u | -1.5% | -24.9% | -24.5% | u | -3.1%
Cc1ccc(CN2c3ccccc3-c3nc(SCC(=O)NCCc4ccccc4)ncc3S2(=O)=O)cc1 | -0.8% | 6.3% | -9.5% | 2.8% | -10.6% | 2.2%
CC1CCC(C(=O)N(c2cc(C#CC(C)(C)C)sc2C(=O)O)C2CCC(O)CC2)CC1 (configuration not stated) | x | x | -3.0% | x | x | x
COc1ccc(/C=N/Nc2nncc3ccccc23)cc1 | 4.47µM* | x | x | x | x | x
CN(c1ccccc1)S(=O)(=O)c1ccc(NC(=O)c2nc(S(C)(=O)=O)ncc2Cl)cc1 | 22.4µM* | 1.17µM* | i | 2.12µM* | u | 4.47µM*
Cc1c(NS(C)(=O)=O)cccc1-c1nc2ccccc2s1 | u | -5.9% | -7.8% | u | u | -23.2%
COc1ccccc1Nc1nn2c(=O)c3ccc(C(=O)NCc4cccs4)cc3nc2s1 | 10µM* | -5.4% | i | 10µM* | u | 7.94µM*
COc1cccc(C2=CC(c3ccccc3F)n3c(nc4ccccc43)N2)c1 (configuration not stated) | 11.2µM* | 0.1% | 1.7% | u | u | u
N[C@@H](CC(=O)N1CCn2c(nnc2C(F)(F)F)C1)Cc1cc(F)c(F)cc1F | x | x | -2.0% | x | x | x
CCc1ccc(CNC(=O)C2CCCN(c3nnc(C)c4c(C)n(-c5ccc(OC)cc5)nc34)C2)cc1 (configuration not stated) | 25.1µM* | -0.7% | u | u | u | u
CNC(=O)[C@H](CC1=CN=C2C=CCC=C12)NC(=O)[C@@H](CC(=O)NO)CC(C)C | x | x | -6.2% | x | x | x
COC(=O)c1c(SCC(=O)Nc2ccccc2OC)[nH]c2ccccc2c1=O | u | 6.5% | -6.6% | u | 7.94µM* | u
CCOc1ccc(-c2cnc(NCc3ccc(C(F)(F)F)cc3)n2C)cc1 | u | 18.5µM* | -17.5% | u | u | -11.9%
COc1ccc(CN2CCc3nc(N4CCN(c5ccc(F)cc5)CC4)ncc3C2)c(OC)c1OC | 1.7% | -1.6% | -12.5% | 13.4µM* | 18.8% | 15.8µM*
CCCCNc1oc(-c2ccc(COc3ccccc3C)o2)nc1C#N | -11.7% | u | -48.0% | -12.1% | u | -21.8%
CCS(=O)(=O)c1ncc(Cl)c(C(=O)Nc2ccccc2)n1 | 60.6% | 1.85µM* | u | 2.24µM* | 20µM* | 6.31µM*
Cc1ccc(-n2c(=O)c3ccc(C(=O)NCc4ccco4)cc3n(Cc3ccc(Cl)cc3)c2=O)cc1 | -10.5% | 11.7µM* | -0.4% | u | u | u
Cc1ccc(NC(=O)c2nnn(Cc3cccc(C(F)(F)F)c3)c2N)c(C)c1 | -2.7% | u | i | 5.97µM* | 37.0% | u
C#CCn1c(=NC(=O)c2ccc3c(c2)OCCO3)sc2cc(OC)c(OC)cc21 | 5.6% | 14.2% | -3.3% | u | -14.7% | 2.9%
COc1ccc(-c2ccc3ncc4c(c3c2)n(-c2ccc(N3CCNCC3)c(C(F)(F)F)c2)c(=O)n4C)cn1 | x | x | 9.35µM* | x | x | x
SMILES | p53null 32C tox | mTORC1 inh | SKOV3 invasion | PMP22 txn | p53null 39C tox | S16 F2sN tox
NC[C@H]1O[C@H](O[C@H]2[C@@H](O)[C@@H](O[C@H]3O[C@H](CO)[C@@H](O)[C@H](N)[C@@H]3O)[C@H](N)C[C@@H]2N)[C@H](N)C[C@H]1O | x | x | 1.7% | x | x | x
CS(=O)(=O)c1ccc(-c2cnc(N)c(C(=O)Nc3ccccc3)n2)cc1 | x | x | 13.1% | x | x | x
O=C(CCc1ccc(O)cc1)c1c(O)cc(O)cc1O[C@@H]1O[C@H](CO)[C@H](O)[C@H](O)[C@H]1O | x | x | -15.5% | x | x | x
Cn1cc(S(=O)(=O)CC(=O)Nc2ccc3c(c2)OCCO3)c2ccccc21 | u | x | x | x | 28.2µM* | x
NC(=O)Nc1cc(-c2cccc(F)c2)sc1C(=O)N[C@H]1CCCNC1 | x | x | -20.6% | x | x | x
CC(C)COc1ccc(C(=O)NCC2(N3CCN(C)CC3)CCCCC2)cc1 | -4.6% | 16.5µM* | u | u | -14.6% | u
CC(=O)N1CCN(c2ccc(OCc3nn(C)c(C)c3-c3cccc4c(CCCOc5cc(C)c(Cl)c(C)c5)c(C(=O)O)n(Cc5cccnc5)c34)cc2)CC1 | x | x | 19.4% | x | x | x
CC(C)c1ccc(OC(=O)c2cc(-c3ccc4c(c3)OCCO4)on2)cc1 | 12.6µM* | -4.1% | 0.6% | -9.4% | 31.6µM* | 1.7%
CCCCCn1c(=O)[nH]c2cc(C(=O)Nc3cc(OC)cc(OC)c3)ccc2c1=O | -14.3% | 1.0% | i | u | -3.1% | 3.4%
COc1ccc(-n2nc3c(N4CCCC(C(=O)NCc5ccc(C)cc5)C4)nnc(C)c3c2C)cc1 (configuration not stated) | u | -19.0% | 12.6µM* | u | 14.6% | u
COc1ccc(-n2nc(C(N)=O)c3c2C(=O)N(c2ccc(N4CCCCC4=O)cc2)CC3)cc1 | x | x | -29.2% | x | x | x
COC(=O)CN1C(=O)C(O)(CC(=O)c2ccc(F)cc2)c2ccccc21 (configuration not stated) | 1.1% | u | 5.4% | -28.0% | 29.9% | u
COc1cc(NC(=O)Cn2ccn(-c3cc(C)cc(C)c3)c(=O)c2=O)cc(OC)c1 | -10.7% | 10.5% | 10.0% | -3.1% | -21.3% | 8.4%
CC(C)Cn1c(/C=C/c2ccc(F)cc2)nc2ccccc21 | 11.2µM* | -20.3% | -13.8% | u | 7.94µM* | u

Source: PubChem
